Pf Dd2 inh: inhibitors of Plasmodium falciparum Dd2 growth; P. falciparum Dd2 growth, SYBR Green, 72 h; Potency, µM (top dose mostly 28.9 µM), actives largely listed as inhibitors; 120,000 tested, 4.3% active; AID 1347417; active = well fitted inhibition curve with a large enough effect; note: nearly all actives have a fitted effect of over 65% in size
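Readout: SYBR Green fluorescence, 485 nm excitation, 535 nm emission, after ~16 h lysis at 37C. Before that, Dd2-infected red cells (2.5% hematocrit) grew 72 h with compound, 29 uM top final concentration.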
Hits are given with their value; 0 = inactive; [ ] = another dose, or the depositor's remark. The full list was thinned out, with hits kept by preference.

SMILES	Pf Dd2 inh
COc1ccc(CCNC(=O)c2c(C)noc2-c2ccc3c(c2)OCO3)cc1OC	0
Cc1cccc(NC(=O)CC2Nc3cccc4cccc(c34)NC2=O)c1 (stereo not drawn)	0
Cc1ccc2c(n1)N(C)[C@H](CO)CCN(Cc1ccc(F)cc1)C2	0
O=C1OCCN1C1CCN(Cc2ccc(C(F)(F)F)cc2)CC1	0
CCc1nc2c(c(-c3ccc(Cl)cc3)n1)CN(CC1CC1)CC2	4.5µM
Cn1nc(C2CCCN2)c2c(C(=O)NCC(F)(F)F)cc(C3CC3)nc21 (stereo not drawn)	0
O=C1NCCCCCCN[C@H]2C[C@H](C(=O)N3CCc4ccccc4C3)C[C@@H]12	6.3µM
Cc1ccc(Cn2c(C(=O)O)c(CNC3CCCC3)c3ccc(C)cc32)cc1	0
COc1ccc(OC)c(NC(=O)CSc2ccc(-c3cccs3)nn2)c1	0[5.79 µM]
O=C1COCCN1C1CCN(Cc2ccc(C(F)(F)F)cc2)CC1	0
CCOCCCn1c(=N)c(S(=O)(=O)c2ccc(C)cc2)cc2c(=O)n3cccc(C)c3nc21	0
COc1ccc(-c2cc(C[C@H]3CNCC[C@H]3CC(=O)NCc3cccnc3)no2)cc1	0
c1ccc(Nc2cc3c(cn2)CN(Cc2ccn[nH]2)CCN3)cc1	0
CC1(c2noc(C3CC3)n2)CCN(C(=O)CCc2cc(Cl)no2)CC1	0
Cc1nn(-c2ccc(C(F)(F)F)cc2)c(C)c1[C@@H]1C=C[C@@H](NC(=O)C2CCCCC2)C1	0
COc1ccc(C(=O)Nc2ccc3c(c2)CN(Cc2ccc(F)cc2)C(=O)C(C)O3)c(OC)c1 (stereo not drawn)	0
CCOc1cc(C(=O)NC2CCN(c3cc(-c4ccccc4)[nH]n3)C2)cc(OCC)c1OCC (stereo not drawn)	5.01µM
COc1ccc(-c2nc3cc(C)ccc3cc2CN2CCN(C)C(=O)C2)cc1OC	7.9µM
Cc1ccc(C2Cn3nnc(C(=O)N4CCN(C(=O)Cc5cccc(F)c5)CC4)c3CO2)cc1 (stereo not drawn)	0
O=C(NCCc1ccccc1)c1ccc(N2CC3CC(C2)[C@H]2CCCC(=O)N2C3)nc1 (stereo partly drawn)	0
COc1ccc(C(=O)NC[C@@H]2C=C(C)[C@H](CC(=O)O)C[C@H]2C(C)C)cc1	0
Cn1cc(C(=O)Nc2ccc3c(c2)C(=O)N2CCC[C@H]2C(=O)N3)c2ccccc21	0
CCS[C@H]1CCN2C(=O)c3cc(-c4ccccc4)ccc3NC(=O)[C@H]12	11µM
Cc1cccc(C(=O)Nc2c(-c3ccccc3)nc3cc(C)ccn23)c1	0
Cc1cccc(Nc2nnc(-c3ccc(C)c(S(=O)(=O)N4CCN(C)CC4)c3)c3ccccc23)c1	10µM
SMILES	Pf Dd2 inh
Cc1cnc(CCNC(=O)c2cnccn2)n1CC1CC1	0
COC[C@@H]1CN(C(=O)c2ccc(OC)cc2OC)C[C@H]1c1ccncc1	0
Cn1cccc1C(=O)N1CCC(N2C[C@H](O)C[C@H]2C(=O)NC2CCCCC2)CC1	0
CCC1(N2CCN(S(=O)(=O)c3cccc4cccnc34)CC2)CCN(C(=O)NC)C1 (stereo not drawn)	0
COc1cc2c(C(=O)N3CCN(c4cccc(C(F)(F)F)c4)CC3)cn(CC(C)C)c(=O)c2cc1OC	8.91µM
Cc1nc(N2CCCC2)c2c(C(=O)N3CCN(c4cc(Cl)ccc4C)CC3)c(C)oc2n1	13µM
COCCNC(=O)C1COC2(CCC(C)CC2)N1C(=O)c1ccccc1C (stereo not drawn)	0
Cn1nccc1C(=O)NCC1CCCCC(=O)N1 (stereo not drawn)	0
O=C(O)CCn1ncc2cc(OC3CCN(C(=O)Oc4ccccc4)CC3)ccc21	0
COc1ccc(S(N)(=O)=O)cc1C(=O)N1CCC2(CN(C)C(=O)O2)C1 (stereo not drawn)	0
Cc1cn2nc(C(=O)N3CCN(C(=O)c4ccco4)CC3)cc2c(N2CCCC2)n1	0
CC(C)(C)c1ccc(OCc2nc3ccccc3n2CCOc2ccccc2)cc1	0
Cc1ccc([S+](=O)([O-])N2CCC(c3nn(C)c(=O)[nH]3)CC2)cc1	0
Cc1ccc(N2CCC(NC(=O)CC(C)C)C2=O)cc1C (stereo not drawn)	0
COc1ccc(CN2C[C@H]3CN(Cc4ccc([N+](=O)[O-])cc4)CCN3C2=O)cc1	0
Cn1cc(CN2CC[C@@H](c3ccc4c(c3)OCO4)[C@H](O)C2)c2ccccc21	8.9µM
O=C(Nc1ccccc1)c1cnc2n1CCN(Cc1cccc(O)c1)CC2	0
COc1cccc(NC(=O)N(C)CC2CCOCC2)c1	0

Screening results (PubChem)
